Assay outcomes deposited in PubChem BioAssay by National Center for Advancing Translational Sciences (NCATS).
Only some compounds are listed: those with a hit (about 1.4% of all), similar ones and a draw of the others.
KCNH2 3.1 inh – inhibitors of human KCNH2 3.1 potassium channel isoform. U2OS KCNH2 3.1, thallium flux FluxOr; hits give low values. activity change, % (tested at about 1.8 µM). 0.95% of 340,000 active;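 active = maximum activity change below -70%; inconclusive = maximum activity change from -70% to -50%; inactive = maximum activity change above -50%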;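 note: thallium influx rate constant from kinetic fluorescence after stimulation buffer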
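Virally transduced U2OS (3.1 isoform, 4 h infection in dark at RT) → overnight 37 C → FluxOr + Red40 in HBSS/HEPES, 45 min → stimulation buffer, 2 min kinetic read → rate constant vs DMSO controls.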
RXFP1 antagonist – blocks the human relaxin receptor RXFP1. Q9HBX9. HEK293-RXFP1, relaxin-stimulated cAMP HTRF, 30 min; hits give low values. activity change, negative = inhibition, % at 57.5 µM. 0.59% of 350,000 active. AID 1259400;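 active = activity change of -60% or lower, but not beyond a set lower limit; inconclusive = change between -60% and -40%, or beyond the set limit; inactive = change above -40%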
PTHR1 ag – activates the human parathyroid hormone receptor PTHR1. 0.075% of 410,000 active. HEK293 GP2 PTHR1 cells, GloSensor cAMP luminescence, 1 h. Potency, µM (titrated, usually from 115 µM), most hits filed as activators. Q03431. AID 743266; note: nearly all actives have a fitted effect of over 55% in size
Target sequence (Q03431 whole entry, looked up): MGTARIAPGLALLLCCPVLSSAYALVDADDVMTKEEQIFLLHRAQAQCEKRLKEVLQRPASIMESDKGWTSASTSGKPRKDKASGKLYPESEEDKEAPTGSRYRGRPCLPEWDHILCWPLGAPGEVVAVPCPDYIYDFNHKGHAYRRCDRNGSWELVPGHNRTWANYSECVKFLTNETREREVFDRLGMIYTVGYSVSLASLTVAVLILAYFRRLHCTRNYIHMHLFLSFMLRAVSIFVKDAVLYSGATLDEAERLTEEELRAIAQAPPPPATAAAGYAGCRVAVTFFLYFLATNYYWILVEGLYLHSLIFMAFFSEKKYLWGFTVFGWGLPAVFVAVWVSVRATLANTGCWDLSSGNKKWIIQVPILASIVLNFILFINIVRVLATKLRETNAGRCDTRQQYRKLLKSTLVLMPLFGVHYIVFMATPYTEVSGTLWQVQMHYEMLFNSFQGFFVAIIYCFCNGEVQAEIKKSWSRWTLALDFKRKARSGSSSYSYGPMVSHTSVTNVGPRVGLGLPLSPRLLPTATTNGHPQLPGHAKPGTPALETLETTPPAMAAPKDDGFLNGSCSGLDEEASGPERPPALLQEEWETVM
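HEK-293-derived GP2 cells expressing PTHR1 and a GloSensor cAMP reporter, 3,000/well, plated overnight, given luciferin plus IBMX (each 0.5 mM as added) for 1 h at 37 °C, then compound for 1 h at 37 °C. Luminescence was read after 15 min at room temperature.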
RXFP1 ag – agonists of human relaxin receptor RXFP1; 0.3% of 370,000 active; Potency, µM (top dose mostly 57.5 µM), most hits filed as activators; Q9HBX9; HEK293T-RXFP1 cAMP TR-FRET, 30 min; response scale: percent of porcine relaxin response, buffer zero; note: nearly all actives have a fitted effect of over 60% in size
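HEK293 cells stably expressing RXFP1, treated 30 min at 37C with compounds plus PDE4 inhibitor Ro 20174; cAMP measured by HTRF TR-FRET. Normalized to buffer and 29 nM porcine relaxin; EC50 by Hill fit.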
GRP78 ERSR act – inducers of ER stress response in human glioma cells. U87-MG GRP78 promoter luciferase reporter, 16 h. Potency, µM, usual class: activators. 0.02% of 420,000 active. AID 602332; note: series mostly up to about 76 µM; nearly all actives have a fitted effect of over 35% in size
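Stably transfected U87-MG glioma cells carrying a GRP78-based luciferase sensor; 16 h compound incubation. Luminescence end-point read 10 min after Bright-Glo addition at room temperature.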
hERG WT inh – inhibitors of human wildtype KCNH2 potassium channel; activity change, % at 1.84 µM; 0.37% of 340,000 active; AID 720551; Q12809; U2OS, BacMam KCNH2, thallium flux FluxOr; hits give low values;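 active = maximum activity change below -70%; inconclusive = maximum activity change between -70% and -50%; inactive = maximum activity change above -50%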
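U2OS cells transduced with wild-type KCNH2 virus are loaded with FluxOr dye for 45 min, and thallium flux is measured in kinetic reads before and after stimulation buffer. Rate constants are normalized to DMSO controls.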
Numbers stand for hits; . = inactive; ? = inconclusive; / = no result given. Unless noted, calls come from the whole dose curve; as a rule, active = well fitted curve in the direction sought with a large enough effect; inconclusive = small, poorly fitted or top-dose-only effect, or another doubt; inactive = no such curve, though single readings can be large; an effect the other way counts as inactive or inconclusive.

SMILES	KCNH2 3.1 inh	RXFP1 antagonist	PTHR1 ag	RXFP1 ag	GRP78 ERSR act	hERG WT inh
CCOC(=O)[C@@H]1[C@H]2COc3ccccc3[C@@H]2N2C(=O)N(c3cccc(C)c3)C(=O)[C@@]12C	.	/	.	/	.	.
CCOC(=O)C1CCN(CCC(=O)Nc2ccc(C)c(C)c2)CC1	.	.	.	.	.	.
S=c1nc(-c2ccccc2)[nH]c2ccc(Br)cc12	.	.	.	?	.	-73
COC(=O)c1ccc(CCc2cc(O)ccc2O)cc1	.	-72	.	/	.	.
OCCNCc1ccc(OCc2ccc(Cl)cc2Cl)cc1	-83.7	.	.	.	.	.
COc1cccc(CC2(CO)CCCN(Cc3ccccc3Cl)C2)c1 (stereo unspecified)	.	.	.	.	.	.
CC(=O)N1c2ccc(S(=O)(=O)NCCc3ccccc3)cc2CC1C (stereo unspecified)	.	.	.	.	.	.
COc1cc(NC(=O)Cn2c(=O)n(Cc3ccccc3Cl)c(=O)c3cc(OC)c(OC)cc32)cc(OC)c1	/	/	.	25µM	.	/
OC1(C#CCN2CCOCC2)CCCCC1	.	.	.	.	.	/
Cc1cc(C)c(C)c(S(=O)(=O)N2CCN(CC(=O)Nc3ccc([N+](=O)[O-])cc3)CC2)c1C	.	.	.	.	.	.
COc1ccc(C(=O)Nc2ccc(N3CCCC3)cc2)cc1	.	.	.	.	.	.
COCCCNS(=O)(=O)c1ccc2c3c(cccc13)C(=O)S2	-138	.	.	.	.	-132
CCCOc1ccc(C2C3=C(Nc4nc(N)[nH]c(=O)c42)c2ccccc2C3=O)cc1 (stereo unspecified)	.	.	.	.	.	.
Cc1ccc(S(=O)(=O)N2CCOCC2)cc1NC(=O)COC(=O)CNC(=O)c1ccccc1	-97.7	/	.	.	.	.
CC(C)(C)C(=O)CN1C(=O)NC2(CCOc3ccccc32)C1=O (stereo unspecified)	.	.	.	.	.	.
CC(=O)OCC1OC(n2cc(F)c(=O)[nH]c2=O)C(OC(C)=O)C1OC(C)=O (stereo unspecified)	.	.	.	/	.	.
COc1ccc(N(CC(=O)NCc2ccccc2)S(C)(=O)=O)cc1	.	/	.	.	.	.
CN(CCOc1ccc(Cl)cc1)CC(=O)Nc1ccc(OC(F)F)cc1	-85.0	.	.	.	.	.
Cc1sc(N/N=C/c2ccco2)nc1-c1ccccc1	.	-89.0	.	.	.	.
Cc1nn(-c2ccccc2)c2sc(C(=O)Nc3ccc(Br)cc3)cc12	/	.	.	.	.	/
CN1C(=O)/C(=C\c2ccccc2F)Sc2ccc(C(=O)NC3CCN(Cc4ccccc4)CC3)cc21	-81	.	.	.	.	-83
CCOC(=O)c1nnc(-c2ccc(C)cc2)nc1Sc1ccc(Cl)cc1	.	.	.	.	.	.
CCCNC(=O)C1CCC(Cn2c(=O)c3sccc3n(CC(=O)NCc3cccc(OC)c3OC)c2=O)CC1 (stereo unspecified)	/	/	?	22µM	.	/
CCOC(=O)c1sc(NC(=O)CN2C(=O)NC3(CC(C)CC(C)(C)C3)C2=O)cc1C (stereo unspecified)	.	.	.	.	.	.
COc1ccc(CC(=O)NNC(=O)c2ccccn2)cc1	.	-61.5	.	.	.	.
SMILES	KCNH2 3.1 inh	RXFP1 antagonist	PTHR1 ag	RXFP1 ag	GRP78 ERSR act	hERG WT inh
Cn1c(=O)c2c(nc(CCC3CCCC3)n2C)n(C)c1=O	.	.	.	/	.	.
CN(CC(=O)NC(c1ccccc1)c1ccccc1)Cc1nc2ccccc2c(=O)[nH]1	?	.	.	.	?	-81
CCOCCCNC(=O)CN1C(=O)CSc2ccccc21	-71.8	/	.	.	.	.
O=C(CN1CCCc2ccccc21)N/N=C/c1c(O)ccc2ccccc12	.	-61	.	.	.	.
CCC(Oc1ccc(F)cc1)C(=O)Nc1nc(-c2ccc(F)cc2)ns1 (stereo unspecified)	/	-87	.	.	.	/
O=C(NCCN1CCN(Cc2ccccc2)CC1)Nc1cc(Cl)cc(Cl)c1	-92.8	.	.	.	.	?
Cc1coc2c1c(C)cc1oc(=O)c(CC(=O)NCC(=O)O)c(C)c12	.	.	.	.	.	.
COc1ccc(N2CCN(CCCNC(=O)CCC(=O)N3CCOc4ccc(Cl)cc43)CC2)cc1	-80	?	.	.	.	.
S=c1nc(Cc2ccc(Cl)cc2)[nH]c2ccccc12	.	.	.	.	.	-150
O=C(c1ccc(-n2cncn2)c([N+](=O)[O-])c1)N1CCN(S(=O)(=O)c2ccc(Br)cc2)CC1	.	.	.	.	.	.
Clc1ccc2c(c1)C(N1CCNCC1)Cc1ccccc1S2 (stereo unspecified)	.	.	.	.	.	.
COc1ccc(CN2CCN(c3nc4ccccc4s3)CC2)cc1	.	.	.	.	.	.
COc1ccc(F)c(CN2CCCC(CO)(Cc3cccc(Cl)c3)C2)c1 (stereo unspecified)	.	.	.	.	.	.
C=CCOC(=O)C1=C(C)N(C)C(=O)NC1c1cc2c(cc1Br)OCO2 (stereo unspecified)	.	-74	.	.	.	.
COc1ccc(NC(=O)c2ccc(-c3ccc(-c4noc(C)n4)cc3C)cc2)cc1N1CCN(C)CC1	-87	/	.	.	.	.
O=C(CCC(=O)N1CCOc2ccc(Cl)cc21)NCCCN1CCC(Cc2ccccc2)CC1	-80	.	.	.	.	.
CC[C@]12c3[nH]c4ccccc4c3CCN1C(=O)C(CC(=O)NCCCOC)C[C@@H]2C(=O)N1CCN(C(=O)C2CC2)CC1 (stereo partly specified)	.	/	.	/	.	.
CC(C)C[C@@H](CSc1ccc(Br)cc1)N1CCN(CCc2ccccc2)CCC1=O	/	/	.	.	.	/
CCC(C)c1ccc(NC(=O)NCCN2CCCCC2)cc1 (stereo unspecified)	-94	.	.	.	.	.
C=CCn1c(SCc2c(Cl)cccc2Cl)nnc1-c1cccnc1	-120	.	.	.	.	.
O=S(=O)(c1ccc2ccccc2c1)N(CC(O)COCc1ccco1)c1ccccc1 (stereo unspecified)	.	.	.	.	.	.
COC(=O)c1ccc(O)cc1	.	.	.	.	.	.
Cc1ccc(N(CC(O)CN2CCCCC2)S(=O)(=O)c2ccc(C)cc2)cc1 (stereo unspecified)	-99	.	.	.	.	.
Cc1ccc(S(=O)(=O)Oc2cccc(/C=N/Nc3ccc(C(=O)O)cc3)c2)cc1	.	-62	.	.	.	.
